The results in this text go back to ChEMBL document CHEMBL3988442, “University of Dundee, Small-Polar-MMV Screening Library” (2021).

For some of these results: Results with a measured potency or affinity are listed apart.

Design in all cases: scale not given: direction of the effect not stated beside the values
The target in assay [1] is Protein translocase subunit SecA (Escherichia coli (strain K12)) (UniProt P10408). The assay can be described thus: Assay to Identify E. coli SecA ATPase Inhibitors. The class given is functional. Conditions: 30 µM.
Protein translocase subunit SecA (Escherichia coli (strain K12)), sequence (P10408 whole entry): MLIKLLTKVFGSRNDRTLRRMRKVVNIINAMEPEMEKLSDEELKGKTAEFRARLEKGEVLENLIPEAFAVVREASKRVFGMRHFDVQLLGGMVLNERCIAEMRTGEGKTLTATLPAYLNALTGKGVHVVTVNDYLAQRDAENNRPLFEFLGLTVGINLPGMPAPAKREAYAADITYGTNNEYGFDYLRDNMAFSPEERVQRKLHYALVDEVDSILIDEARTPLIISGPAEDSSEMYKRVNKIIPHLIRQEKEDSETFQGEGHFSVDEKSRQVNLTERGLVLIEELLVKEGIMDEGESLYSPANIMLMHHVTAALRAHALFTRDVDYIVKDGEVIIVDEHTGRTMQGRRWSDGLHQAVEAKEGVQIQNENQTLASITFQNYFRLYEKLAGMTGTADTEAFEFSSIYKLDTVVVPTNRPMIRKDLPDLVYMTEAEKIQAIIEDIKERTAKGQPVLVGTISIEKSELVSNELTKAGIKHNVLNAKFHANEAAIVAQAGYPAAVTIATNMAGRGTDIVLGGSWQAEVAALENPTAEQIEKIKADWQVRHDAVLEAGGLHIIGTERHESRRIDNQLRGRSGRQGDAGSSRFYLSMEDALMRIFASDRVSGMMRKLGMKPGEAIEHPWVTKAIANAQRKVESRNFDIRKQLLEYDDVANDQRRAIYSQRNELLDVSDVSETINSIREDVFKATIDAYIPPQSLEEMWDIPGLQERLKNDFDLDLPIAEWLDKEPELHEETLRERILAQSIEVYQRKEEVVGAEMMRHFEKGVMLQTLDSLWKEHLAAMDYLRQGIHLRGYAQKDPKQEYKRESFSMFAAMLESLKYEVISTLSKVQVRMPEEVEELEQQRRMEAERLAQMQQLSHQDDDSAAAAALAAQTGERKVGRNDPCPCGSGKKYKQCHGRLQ
Assay [2] addresses T1, Ubiquitin-activating enzyme e1, putative (Leishmania donovani (strain BPK282A1)) (UniProt E9BSI1).
T1 sequence (whole entry): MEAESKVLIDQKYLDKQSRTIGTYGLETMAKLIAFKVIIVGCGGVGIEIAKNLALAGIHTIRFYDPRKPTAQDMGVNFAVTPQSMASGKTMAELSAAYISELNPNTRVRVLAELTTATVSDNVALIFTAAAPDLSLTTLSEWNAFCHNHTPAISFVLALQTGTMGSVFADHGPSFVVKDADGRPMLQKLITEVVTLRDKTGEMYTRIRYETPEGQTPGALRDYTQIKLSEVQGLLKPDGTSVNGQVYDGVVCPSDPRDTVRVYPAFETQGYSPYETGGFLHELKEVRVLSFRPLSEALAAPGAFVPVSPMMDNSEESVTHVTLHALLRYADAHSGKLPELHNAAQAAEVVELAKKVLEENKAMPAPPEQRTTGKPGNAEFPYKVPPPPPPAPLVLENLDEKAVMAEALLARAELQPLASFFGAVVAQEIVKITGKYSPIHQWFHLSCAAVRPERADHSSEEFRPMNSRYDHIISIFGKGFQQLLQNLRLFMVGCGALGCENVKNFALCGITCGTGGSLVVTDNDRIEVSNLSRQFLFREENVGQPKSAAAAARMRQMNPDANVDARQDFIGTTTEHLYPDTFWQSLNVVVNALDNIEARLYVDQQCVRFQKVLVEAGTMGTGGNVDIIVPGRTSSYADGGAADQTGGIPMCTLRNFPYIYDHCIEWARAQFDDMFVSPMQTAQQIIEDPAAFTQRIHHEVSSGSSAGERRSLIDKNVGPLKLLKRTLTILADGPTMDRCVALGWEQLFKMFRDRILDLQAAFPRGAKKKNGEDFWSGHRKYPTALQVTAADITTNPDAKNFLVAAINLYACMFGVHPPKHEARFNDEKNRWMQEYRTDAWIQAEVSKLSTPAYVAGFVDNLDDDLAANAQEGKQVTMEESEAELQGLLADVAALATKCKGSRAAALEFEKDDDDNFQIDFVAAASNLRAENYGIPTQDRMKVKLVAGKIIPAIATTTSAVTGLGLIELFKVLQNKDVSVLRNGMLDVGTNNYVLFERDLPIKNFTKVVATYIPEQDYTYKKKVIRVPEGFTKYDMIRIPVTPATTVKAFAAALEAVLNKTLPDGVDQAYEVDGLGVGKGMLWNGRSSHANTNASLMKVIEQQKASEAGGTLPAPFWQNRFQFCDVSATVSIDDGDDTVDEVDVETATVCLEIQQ
Briefly: Leishmania donovani Ubiquitin Activating Enzyme (LdE1). The class given is functional. Conditions: 30 µM.

In assay [3] the target is AMP-activated protein kinase, AMPK (Homo sapiens) (UniProt P54646+O43741+P54619+Q9UGJ0+Q9Y478+Q13131+Q9UGI9). Briefly: AMP-dependent Kinase enzyme assay. An in vitro enzyme assay that detects ADP turnover that is directly proportional to AMPK activity. This uses naive AMPK that is activated during the assay with MK-8722. The class given is functional. Conditions: 30 µM.

Assay [4] concerns the target Sialic acid-binding Ig-like lectin 9 (Homo sapiens) (UniProt Q9Y336). Briefly: Hs-Siglec9 ALPHAscreen SOP 20170721. As to conditions: 10 µM. For orientation: In Alpha technology, singlet oxygen from a donor bead excites a nearby acceptor bead.
The test system of another assay is Trypanosoma cruzi. The assay can be described thus: Trypanosoma cruzi phosphomannomutase and mannose-1-phosphate guanylyltransferase assay. The class given is functional. As to conditions: 10 µM.
Assay [5] has as its target T2, Arginase-2, mitochondrial (Homo sapiens) (UniProt P78540).
T2 sequence (whole entry): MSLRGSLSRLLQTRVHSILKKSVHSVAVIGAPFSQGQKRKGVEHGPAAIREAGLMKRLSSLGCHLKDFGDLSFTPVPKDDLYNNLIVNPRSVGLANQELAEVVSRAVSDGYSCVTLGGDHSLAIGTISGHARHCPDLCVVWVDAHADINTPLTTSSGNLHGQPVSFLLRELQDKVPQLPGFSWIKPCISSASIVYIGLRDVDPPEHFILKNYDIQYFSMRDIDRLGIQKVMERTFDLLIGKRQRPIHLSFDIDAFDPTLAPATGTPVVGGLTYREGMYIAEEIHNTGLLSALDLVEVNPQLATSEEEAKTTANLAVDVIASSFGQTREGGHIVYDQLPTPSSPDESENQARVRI
The assay can be described thus: in vitro enzyme assay to detect the production of urea directly proportional to the activity of Arginase II. Further: in the data most compounds retested in dose-response had high values. The class given is functional. As to conditions: 33.3 µM.

Assay [6] addresses T3, Proteasome subunit beta (Trypanosoma cruzi) (UniProt O96673).
T3 sequence (whole entry): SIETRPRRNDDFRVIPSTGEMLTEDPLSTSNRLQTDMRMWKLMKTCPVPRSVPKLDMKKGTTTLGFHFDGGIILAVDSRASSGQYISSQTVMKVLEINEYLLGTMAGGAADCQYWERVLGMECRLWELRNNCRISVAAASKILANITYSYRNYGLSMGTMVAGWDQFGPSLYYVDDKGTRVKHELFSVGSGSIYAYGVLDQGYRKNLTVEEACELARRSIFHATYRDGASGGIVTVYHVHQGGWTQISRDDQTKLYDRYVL
Briefly: Trypanosoma cruzi proteasome chymotrypsin-like activity (TcProtChymo) assay. Further: in the data most compounds retested in dose-response had high values. As to conditions: 9.37 µM. The class given is functional.

For a further assay, the species on record is Homo sapiens. The assay can be described thus: To identify inhibition of the IFN signalling (Jak-Stat) pathway via expression of an eGFP reporter gene under the control of an IFN-stimulated response element (ISRE) containing MxA promoter. The class given is functional. Conditions: 30 µM. On the technique in general: A reporter such as luciferase makes a cellular process visible.

The target in assay [7] is T4, Tyrosyl-tRNA synthetase, putative (Trypanosoma cruzi (strain CL Brener)) (UniProt Q4DSP6).
T4 sequence (whole entry): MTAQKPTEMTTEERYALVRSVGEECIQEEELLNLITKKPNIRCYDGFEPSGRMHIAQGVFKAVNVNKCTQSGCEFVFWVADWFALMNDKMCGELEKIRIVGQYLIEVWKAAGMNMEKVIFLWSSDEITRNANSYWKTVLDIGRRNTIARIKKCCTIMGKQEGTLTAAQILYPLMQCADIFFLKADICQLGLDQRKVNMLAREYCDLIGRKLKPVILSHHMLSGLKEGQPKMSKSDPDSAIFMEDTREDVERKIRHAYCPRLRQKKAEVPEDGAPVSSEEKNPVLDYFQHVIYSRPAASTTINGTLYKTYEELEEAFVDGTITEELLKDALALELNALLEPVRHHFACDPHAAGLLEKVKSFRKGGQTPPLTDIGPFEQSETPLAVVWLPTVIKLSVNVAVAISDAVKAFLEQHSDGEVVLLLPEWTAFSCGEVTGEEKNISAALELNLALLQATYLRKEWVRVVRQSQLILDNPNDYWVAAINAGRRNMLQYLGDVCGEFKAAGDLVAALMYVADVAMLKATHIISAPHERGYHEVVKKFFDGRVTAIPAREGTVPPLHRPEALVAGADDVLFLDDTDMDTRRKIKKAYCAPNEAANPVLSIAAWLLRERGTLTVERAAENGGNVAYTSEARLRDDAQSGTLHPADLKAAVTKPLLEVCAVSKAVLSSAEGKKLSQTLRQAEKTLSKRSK
Briefly: Trypanosoma cruzi tyrosyl tRNA synthetase (TcYRS) _High Tyrosine SOP. Further: in the data most compounds retested in dose-response had high values. The class given is functional. As to conditions: 30 µM.

Assay [8] concerns the target T4, Tyrosyl-tRNA synthetase, putative (Trypanosoma cruzi (strain CL Brener)). The assay can be described thus: Trypanosoma cruzi tyrosyl tRNA synthetase (TcYRS) SOP. The class given is functional. As to conditions: 30 µM.
Assay [9] has as its target Chromo domain-containing protein 1 (Saccharomyces cerevisiae (strain ATCC 204508 / S288c) (Baker's yeast)) (UniProt P32657). The assay can be described thus: ScCHD-1 Enzyme Inhibition Assay. Further: in the data most compounds retested in dose-response had high values. The class given is functional. Conditions: 30 µM.

Sialic acid-binding Ig-like lectin 9 (Homo sapiens), sequence (Q9Y336 whole entry): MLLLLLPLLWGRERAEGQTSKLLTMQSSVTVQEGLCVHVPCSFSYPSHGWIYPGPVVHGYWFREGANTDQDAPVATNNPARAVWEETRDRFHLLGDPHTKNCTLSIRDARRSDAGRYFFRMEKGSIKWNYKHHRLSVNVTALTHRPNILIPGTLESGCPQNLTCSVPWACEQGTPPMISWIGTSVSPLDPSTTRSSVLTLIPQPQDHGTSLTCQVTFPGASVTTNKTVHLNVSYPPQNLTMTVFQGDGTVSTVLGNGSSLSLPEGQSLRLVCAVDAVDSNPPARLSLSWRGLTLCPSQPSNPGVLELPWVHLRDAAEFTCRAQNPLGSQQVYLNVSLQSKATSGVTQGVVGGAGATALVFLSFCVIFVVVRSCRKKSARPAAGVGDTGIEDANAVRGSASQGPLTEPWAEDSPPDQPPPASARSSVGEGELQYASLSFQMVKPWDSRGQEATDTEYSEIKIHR
Chromo domain-containing protein 1 (Saccharomyces cerevisiae (strain ATCC 204508 / S288c) (Baker's yeast)), sequence (P32657 whole entry, the tested form may be a part): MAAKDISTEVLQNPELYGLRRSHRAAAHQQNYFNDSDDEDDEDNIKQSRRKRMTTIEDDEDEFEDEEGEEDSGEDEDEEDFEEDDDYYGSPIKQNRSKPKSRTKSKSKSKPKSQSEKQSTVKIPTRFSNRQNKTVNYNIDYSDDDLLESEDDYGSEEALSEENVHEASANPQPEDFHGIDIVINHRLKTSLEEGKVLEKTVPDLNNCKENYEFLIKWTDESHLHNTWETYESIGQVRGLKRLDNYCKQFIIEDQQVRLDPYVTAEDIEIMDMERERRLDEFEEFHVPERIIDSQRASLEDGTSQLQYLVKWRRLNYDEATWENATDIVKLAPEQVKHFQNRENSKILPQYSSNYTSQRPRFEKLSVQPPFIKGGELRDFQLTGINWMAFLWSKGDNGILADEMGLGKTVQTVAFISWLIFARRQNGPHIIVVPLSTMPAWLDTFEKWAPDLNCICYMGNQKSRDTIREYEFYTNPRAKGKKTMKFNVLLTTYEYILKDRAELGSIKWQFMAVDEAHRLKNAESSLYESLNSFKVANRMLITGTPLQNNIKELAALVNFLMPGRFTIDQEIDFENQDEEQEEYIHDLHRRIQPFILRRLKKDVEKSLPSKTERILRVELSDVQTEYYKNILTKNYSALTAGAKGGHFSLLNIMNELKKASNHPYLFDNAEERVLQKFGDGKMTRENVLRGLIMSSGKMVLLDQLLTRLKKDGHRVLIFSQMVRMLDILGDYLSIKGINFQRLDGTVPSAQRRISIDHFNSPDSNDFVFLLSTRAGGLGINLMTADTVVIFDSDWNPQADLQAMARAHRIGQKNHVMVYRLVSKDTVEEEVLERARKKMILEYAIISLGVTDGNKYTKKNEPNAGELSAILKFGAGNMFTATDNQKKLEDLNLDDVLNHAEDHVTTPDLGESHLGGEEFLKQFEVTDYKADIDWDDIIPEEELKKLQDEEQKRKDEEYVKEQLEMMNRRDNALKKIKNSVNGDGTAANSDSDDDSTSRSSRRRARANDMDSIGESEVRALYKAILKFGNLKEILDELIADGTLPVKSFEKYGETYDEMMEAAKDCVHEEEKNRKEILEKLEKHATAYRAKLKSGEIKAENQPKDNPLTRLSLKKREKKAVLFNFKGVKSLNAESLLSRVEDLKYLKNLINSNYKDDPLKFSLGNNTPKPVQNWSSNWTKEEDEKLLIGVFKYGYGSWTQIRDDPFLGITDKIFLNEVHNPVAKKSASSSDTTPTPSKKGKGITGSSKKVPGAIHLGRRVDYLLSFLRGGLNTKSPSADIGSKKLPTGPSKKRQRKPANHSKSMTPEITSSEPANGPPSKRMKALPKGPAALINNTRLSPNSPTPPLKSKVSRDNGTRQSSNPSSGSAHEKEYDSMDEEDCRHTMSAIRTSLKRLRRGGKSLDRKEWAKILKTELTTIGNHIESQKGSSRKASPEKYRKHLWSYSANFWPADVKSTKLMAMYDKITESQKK

For `Cc1nc(C)n(C2CCCN(C(=O)c3cc(C(N)=O)cs3)C2)n1` (stereo unspecified), the Percent Effect was -7.57% in assay [1]; 13.9% in [2]; 0.492% in assay [3]; -4% in assay [4]; 0.718% with Trypanosoma cruzi; 1.07% in [5]. The Percent Effect in assay [6] was 8.92%; in the assay filed under Homo sapiens it was -7.04%; in assay [7] it was 2.08%; in assay [8] it was 12.7%; in assay [9] it was -31.4%.

With `CC(C)(C)NC(=O)CN1CCN(C(=O)Nc2ccc(F)cc2F)CC1`, the Percent Effect in assay [1] was -2.23%; in [2], 5.48%; in [3] it was 8.1%; in assay [4] it was -2.38%; with Trypanosoma cruzi it was -8.73%; in assay [5], -0.399%. For the same compound, the Percent Effect in assay [6] was 6.76%; in the assay listed under Homo sapiens, 10.3%; in assay [7], 3.12%; in [8] it was 6.17%; in assay [9], -2.48%.

Regarding `CO[C@H]1CN(C(=O)c2ccc3oc(C)cc3c2)CC[C@@]12CCCO2`, the Percent Effect is -0.467% in assay [1]; 1.35% in [2]; 11.4% in assay [3]; 2.79% in assay [4]; 0.593% in the assay on Trypanosoma cruzi; -0.696% in assay [5]. The Percent Effect was 5.77% in assay [6]; -10.3% in the assay listed under Homo sapiens; 0% in [7]; -1.3% in assay [8]; -11.8% in assay [9].

Consider `O=C(CCc1nccs1)N1CCCC(N2CCNC2=O)C1` (stereo unspecified), for which the Percent Effect in assay [1] is -3.25%; in assay [2], 11%; in [3], 5.41%; in assay [4] it was -1.3%; with Trypanosoma cruzi it was -2.35%; in assay [5], 5%. The Percent Effect was 8.16% in assay [6]; 4.48% in the assay filed under Homo sapiens; 4.3% in assay [7]; 10% in assay [8]; -4.2% in assay [9].

For `Cn1nc(C2CCCN(C(=O)Cc3ccsc3)C2)c2nccnc21` (stereo unspecified), the Percent Effect is -5.11% in [1]; 9.46% in [2]; 7.86% in assay [3]; 10.4% in assay [4]; -5.14% in the assay on Trypanosoma cruzi; -1.16% in assay [5]. The Percent Effect is 8.89% in [6]; 23.9% in the assay listed under Homo sapiens; -1.07% in [7]; 6.49% in assay [8]; -13.9% in assay [9].

For `CCS(=O)(=O)c1ccc(N2CCC(NC(=O)c3cnn(C)c3)CC2)cc1`, the Percent Effect in assay [1] was -5.94%; in [2] it was 2.67%; in assay [3], -5.84%; in assay [4], 34.3%; in the assay on Trypanosoma cruzi, 10.2%; in assay [5], -2.08%. The Percent Effect in assay [6] is 16.2%; in the assay filed under Homo sapiens, 21.8%; in assay [7], 1.64%; in assay [8] it was 13.6%; in assay [9] it was -5.47%.

As to `COc1c(C2CCCN2Cc2cc(C)no2)c(C)nn1C` (stereo unspecified), the Percent Effect in assay [1] is -1.92%; in [2], 8.11%; in assay [3], -4.61%; in assay [4], -2.24%; in the assay on Trypanosoma cruzi, -5.11%; in [5], 3.88%. In addition, the Percent Effect is 11.3% in assay [6]; 15.9% in the assay listed under Homo sapiens; 4.95% in assay [7]; 11% in [8]; -0.457% in assay [9].

Take `Cc1ccoc1C(=O)N1CCO[C@H]2[C@H](OCCN(C)C)CC[C@@H]21`: the Percent Effect was 0.717% in assay [1]; 5.33% in assay [2]; 0.186% in assay [3]; 15.6% in [4]; -2.7% with Trypanosoma cruzi; -56.5% in assay [5]. Besides, the Percent Effect in [6] was 5.98%; in the assay filed under Homo sapiens, -12.8%; in assay [7] it was 2.08%; in assay [8], 10%; in assay [9], -3.32%.

Regarding `CC(C)c1nc(C2CCCN2CC(=O)N2CCNC2=O)no1` (stereo unspecified), the Percent Effect in assay [1] was -3.33%; in assay [2], 2.63%; in [3], -0.208%; in assay [4], -4.56%; in the assay with Trypanosoma cruzi, 5.26%; in assay [5], 1.15%. Also, the Percent Effect is 1.34% in assay [6]; -5.94% in the assay listed under Homo sapiens; -0.49% in assay [7]; 4.88% in [8]; -10.2% in assay [9].

`CN1CCCc2cc(CNC(=O)c3ccncc3)ccc21`: the Percent Effect is -3.56% in assay [1]; 19% in [2]; 22.6% in assay [3]; -0.0483% in assay [4]; 1.54% in the assay on Trypanosoma cruzi; -1.94% in [5]. Besides, the Percent Effect in assay [6] was 21.4%; in the assay filed under Homo sapiens it was 28.5%; in [7] it was 2.08%; in assay [8], 17.7%; in assay [9], -25.8%.

Take `Cc1nn2c(N3CCC(O)C3)cc(-c3ccccc3)nc2c1C` (stereo unspecified): the Percent Effect in [1] is -2.08%; in assay [2], 16.4%; in [3], -7.6%; in assay [4], 7.31%; with Trypanosoma cruzi it was 2.58%; in [5], -1.6%. Moreover, the Percent Effect was 12.6% in assay [6]; -0.188% in the assay listed under Homo sapiens; 7.29% in [7]; -82.7% in assay [8]; -3.57% in assay [9].
